# Data: PubChem BioAssay (Tox21)
# Several values for one entry are separate records, joined by “and”; a condition that tells them apart may be missing. Identical values can stand only once. Records with an inconclusive call do not appear. Where a call stands in place of a potency, no number is given. Activity calls are given as the source filed them. The call rests on the fitted dose curve; in most records, active means well fitted inhibition curve with a large enough effect in the repeat runs; inconclusive means weak or mixed curves, or effect the other way; inactive means no such curve, though single readings can be large or run the other way.
# Target: Androgen receptor (Homo sapiens) (UniProt P10275)
# Sequence (P10275 whole entry, looked up): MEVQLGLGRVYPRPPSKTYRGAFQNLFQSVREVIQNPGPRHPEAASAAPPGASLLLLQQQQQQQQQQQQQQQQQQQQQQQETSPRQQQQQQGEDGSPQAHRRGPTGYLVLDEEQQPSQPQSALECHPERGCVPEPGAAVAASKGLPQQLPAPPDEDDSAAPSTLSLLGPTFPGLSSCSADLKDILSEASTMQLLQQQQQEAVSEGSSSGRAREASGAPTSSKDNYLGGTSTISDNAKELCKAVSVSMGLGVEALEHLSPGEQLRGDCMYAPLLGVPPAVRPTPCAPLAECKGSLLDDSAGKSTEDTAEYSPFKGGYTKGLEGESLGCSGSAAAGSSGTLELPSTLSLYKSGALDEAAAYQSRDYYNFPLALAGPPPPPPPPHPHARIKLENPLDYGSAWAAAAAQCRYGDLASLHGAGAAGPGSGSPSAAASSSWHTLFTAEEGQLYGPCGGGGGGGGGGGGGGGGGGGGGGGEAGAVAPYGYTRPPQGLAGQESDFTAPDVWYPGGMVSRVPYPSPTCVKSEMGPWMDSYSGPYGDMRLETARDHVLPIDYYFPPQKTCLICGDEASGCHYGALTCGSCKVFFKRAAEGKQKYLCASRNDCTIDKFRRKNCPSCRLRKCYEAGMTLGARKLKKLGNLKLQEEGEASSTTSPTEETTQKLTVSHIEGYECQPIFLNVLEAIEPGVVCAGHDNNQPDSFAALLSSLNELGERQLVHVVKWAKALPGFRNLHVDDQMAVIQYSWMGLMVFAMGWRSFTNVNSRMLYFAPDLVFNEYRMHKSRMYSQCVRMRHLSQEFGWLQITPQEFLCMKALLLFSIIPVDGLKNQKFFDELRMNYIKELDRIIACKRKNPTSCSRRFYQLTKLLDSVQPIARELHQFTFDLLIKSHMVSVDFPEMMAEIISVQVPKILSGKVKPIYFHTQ
# Assay: qHTS assay to identify small molecule antagonists of the androgen receptor (AR) signaling pathway using the MDA cell line (AID 743042; further: nearly all actives have a fitted effect of over 55% in size)
# Conditions: MDA-kb2 AR-luc, MMTV luciferase, R1881 antagonist, 16 h; series mostly up to 70.3 µM
# In short: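 Antagonist mode: compounds plus R1881 agonist added to MDA-kb2 AR-luc cells, incubated 16 h at 37C. Luciferase reporter luminescence quantified, with multiplexed CellTiter-Fluor readout for cell viability.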
# Potency means the concentration at half of the fitted maximal effect.
row,Compound,Potency
1,CCN1CCCC1CNC(=O)c1cc(S(=O)(=O)CC)ccc1OC (stereo not drawn),inactive
2,CC1(C)C[C@@H]1C(=O)N/C(=C\CCCCSC[C@H](N)C(=O)O)C(=O)O,inactive
3,O=C1c2ccccc2-c2n[nH]c3cccc1c23,inactive
4,CO[C@H](C(=O)[C@@H](O)[C@@H](C)O)C1Cc2cc3cc(O[C@H]4C[C@@H](O[C@H]5C[C@@H](O)[C@H](O)[C@@H](C)O5)[C@@H](O)[C@@H](C)O4)c(C)c(O)c3c(O)c2C(=O)[C@H]1O[C@H]1C[C@@H](O[C@H]2C[C@@H](O[C@H]3C[C@](C)(O)[C@H](O)[C@@H](C)O3)[C@H](O)[C@@H](C)O2)[C@H](O)[C@@H](C)O1 (stereo partly drawn),473 nM (active) and 266 nM (active)
5,CO[C@H]1C[C@@H]2CC[C@@H](C)[C@@](O)(O2)C(=O)C(=O)N2CCCC[C@H]2C(=O)O[C@H]([C@H](C)C[C@@H]2CC[C@@H](O)[C@H](OC)C2)CC(=O)[C@H](C)C=C(C)[C@@H](O)[C@@H](OC)C(=O)[C@H](C)C[C@H](C)/C=C/C=CC=C1C,21.1 µM (active) and 23.7 µM (active)
6,CC(=O)[C@]1(O)Cc2c(O)c3c(c(O)c2[C@@H](O[C@H]2C[C@H](N)[C@H](O)[C@H](C)O2)C1)C(=O)c1ccccc1C3=O,422 nM (active)
7,CCc1ncnc2cc(OC)c(OC)cc12,inactive
8,C=CC1=C(C(=O)O)N2C(=O)[C@@H](NC(=O)/C(=N\O)c3csc(N)n3)[C@H]2SC1 (stereo in doubt),inactive
